Laboratory results: ChEMBL document CHEMBL3988442, “University of Dundee, Small-Polar-MMV Screening Library” (2021)

Molecular target: T1, Aspartate--tRNA(Asp/Asn) ligase (Mycobacterium tuberculosis (strain ATCC 25618 / H37Rv)) (UniProt P9WFW3)
T1 sequence (whole entry): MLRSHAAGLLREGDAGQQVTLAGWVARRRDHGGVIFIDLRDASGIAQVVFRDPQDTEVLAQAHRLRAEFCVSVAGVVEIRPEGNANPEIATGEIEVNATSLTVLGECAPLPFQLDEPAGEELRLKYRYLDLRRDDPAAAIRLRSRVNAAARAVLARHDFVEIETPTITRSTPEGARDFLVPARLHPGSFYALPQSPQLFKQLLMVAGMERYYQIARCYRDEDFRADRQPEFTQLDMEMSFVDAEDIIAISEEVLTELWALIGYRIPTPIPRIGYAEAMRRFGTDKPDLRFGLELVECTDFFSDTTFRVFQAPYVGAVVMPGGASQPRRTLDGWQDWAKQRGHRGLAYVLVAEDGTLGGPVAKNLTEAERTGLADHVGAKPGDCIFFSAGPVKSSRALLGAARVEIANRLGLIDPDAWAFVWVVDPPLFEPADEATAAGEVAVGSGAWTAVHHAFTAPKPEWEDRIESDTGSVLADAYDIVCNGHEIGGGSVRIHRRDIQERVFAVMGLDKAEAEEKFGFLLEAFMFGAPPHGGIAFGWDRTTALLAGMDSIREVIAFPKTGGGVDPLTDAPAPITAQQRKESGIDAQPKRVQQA
Assay: Assay for Asp RNA synthetase-1 from Mycobacterium tuberculosis
Format: functional
Set-up: scale not given: in the data most compounds retested in dose-response had high values
Details: 30 µM

Compound | Percent Effect
Cc1cnn(CC2CCCN2CC(=O)Nc2cc(C(C)(C)C)no2)c1 (stereo not given) | 0.278%
CN(CC(=O)N1CCCC1Cn1cccn1)c1cnccn1 (stereo not given) | -1.26%
CC(O)CNC(=O)NCc1ccc(N2CCNC(=O)C2)cc1 (stereo not given) | 2.09%
CCCc1cc(CNC(=O)C2CCOc3ccccc3C2)on1 (stereo not given) | 2.59%
Cc1ncsc1-c1nnc(C2CCN(CC3CCCCC3)CC2)o1 | -2.81%
O=C(Cc1ccccc1)N1CCC2(CC(=O)N(c3cccc(F)c3)C2)C1 (stereo not given) | -1.85%
CN(C(=O)NCc1ccncc1)C1CCN(c2ccccc2)C1=O (stereo not given) | -3.08%
Cc1nn(C)c(N(C)C)c1CNC1CCOc2c(F)cccc21 (stereo not given) | -0.433%
COc1cc(C(=O)NS(=O)(=O)c2cccc(C#N)c2)cc(Cl)c1OC | 0.845%
CN(CC(=O)NC1(C#N)CCCC1)C1CCCN(c2cccnn2)C1 (stereo not given) | 7.28%
Cc1oc(C)c(C(=O)NCc2cccnc2N(C)C)c1C | -2.01%
CCCc1nc(CN2CCN(CC(O)c3ccccc3)CC2)no1 (stereo not given) | -4%
CCOc1ccccc1OC1CCN(C(=O)c2ccc(=O)[nH]n2)CC1 | -5.79%
Cc1cccc(-n2ncc(C(=O)N3CCn4c(C)nnc4C3)c2C)c1 | 3.68%
CCn1nc2c(cc1=O)CN(Cc1nc(-c3ccccn3)no1)CC2 | 29%
CNc1cncc(C2CCCN2Cc2ccccn2)n1 (stereo not given) | -3.38%
CNC(=O)c1ccc(OC2CCN(S(C)(=O)=O)CC2)c(Cl)c1 | -0.864%
O=C(Cc1c[nH]c2ccccc12)N1CCN(C(=O)c2ccoc2)CC1 | 7.22%
CN1CCc2c(C#N)c(NCCCN3CCOCC3)n3cnnc3c2C1 | 5.9%
O=C(NCCCNC(=O)c1cccc(O)c1)Nc1ccc(F)cc1F | -6.98%

Compound | Percent Effect
CCc1ncc2c(n1)CN(CC(=O)Nc1ccc(Cl)cn1)CC2 | 0.367%
COCCCN(CCOC)C(=O)Nc1ccccc1Br | -10.6%
O=C(C1CCCc2[nH]ncc21)N1CCCCCC1 (stereo not given) | -0.324%
Cc1ncc(CNC2CCCN(Cc3noc(C4CC4)n3)C2)s1 (stereo not given) | -4.12%
c1csc(-c2nc(CNC3CCc4ncnn4C3)co2)c1 (stereo not given) | 1.3%
c1cncc(-c2ccc3c(c2)C2(CC3)CCN(c3nncs3)CC2)c1 | 1.44%
CCn1cnnc1C1CCN(C(=O)c2ccc(Cl)s2)CC1 | -0.371%
CN1CCCN(c2nccc(-c3c[nH]nc3C3CCCCC3)n2)CC1 | 14.1%
OC(CN1CCN(Cc2ccc(F)cc2)CC1)C1CC1 (stereo not given) | -7.53%
COCC1CN(C(=O)c2ccnnc2)Cc2c1cnn2C (stereo not given) | 0.28%
CN(C)C(=O)N1CCc2c(nnn2C)C1COCc1ccccc1 (stereo not given) | 1.92%
CN1CC(=O)N(c2ccsc2)CC12CCN(S(C)(=O)=O)C2 (stereo not given) | -0.605%
CNC(=O)C1(CCCc2cccnc2)CCCCN1 (stereo not given) | 0.849%
O=C(NC1=NCCCN1c1ccc(Cl)cc1)c1cccc(Cl)c1 | 8.32%
CC(NC(=O)NCCCN(C)C)c1ccc2c(c1)CCC(=O)N2 (stereo not given) | -3.92%
CC(C)(C)C(=O)N1CCC2(COCc3cnc(N4CCOCC4)nc32)C1 (stereo not given) | 3.22%
O=C(O)c1c[nH]c2cc(NS(=O)(=O)c3cccc(Cl)c3F)ccc12 | 2.61%
Cc1nc(C2CCCN2CC(=O)NCCOc2ccccc2)no1 (stereo not given) | 1.81%
Cc1csc(N2CCN(C(=O)CCc3ccccn3)CC2)n1 | 5.27%
CC(C)NC(=O)[C@H]1C[C@@H]2[C@@H](C1)OCCN2Cc1cnn(C)c1 | 2.71%
